Screens as filed in PubChem BioAssay.
FLuc modulator = counter-screen for miR-21 project: firefly luciferase inhibitors or activators | P08659 | purified FLuc, Km substrates, luminescence inhibition | Potency, µM (doses to about 57.5 µM), without a hit: at the top dose activity change, negative = inhibition, most hits filed as inhibitors | 360,000 compounds, 6.9% hits;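 further: plate controls were vehicle for no effect and reference inhibitor for full effect; nearly all actives have a fitted effect of over 55% in size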
Target sequence (P08659 whole entry, looked up): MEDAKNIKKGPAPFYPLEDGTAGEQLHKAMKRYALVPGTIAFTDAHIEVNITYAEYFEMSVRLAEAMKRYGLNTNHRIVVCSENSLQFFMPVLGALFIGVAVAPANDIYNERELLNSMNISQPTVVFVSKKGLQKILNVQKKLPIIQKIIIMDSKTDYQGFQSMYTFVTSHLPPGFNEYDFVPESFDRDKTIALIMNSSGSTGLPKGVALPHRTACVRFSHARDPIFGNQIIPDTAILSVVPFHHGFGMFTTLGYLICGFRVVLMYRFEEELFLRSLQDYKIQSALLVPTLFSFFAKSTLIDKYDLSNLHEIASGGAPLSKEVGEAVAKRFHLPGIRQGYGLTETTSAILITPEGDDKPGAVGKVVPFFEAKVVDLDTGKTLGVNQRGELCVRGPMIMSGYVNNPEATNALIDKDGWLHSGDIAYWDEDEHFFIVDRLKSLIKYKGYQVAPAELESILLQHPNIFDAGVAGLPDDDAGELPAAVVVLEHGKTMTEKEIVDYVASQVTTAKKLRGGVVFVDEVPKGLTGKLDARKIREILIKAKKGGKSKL
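Purified P. pyralis luciferase, 10 nM final, with Km-level 10 uM D-luciferin and 10 uM ATP in 50 mM Tris acetate pH 7.5, 10 mM Mg acetate, 0.01% Tween-20, 0.05% BSA; 6-point qHTS titration about 60 µM downward; luminescence read.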
ELG1 genotoxic = genotoxicity induction in ELG1-luciferase HEK293T cells. HEK293T ELG1-luciferase reporter, luminescence, 16 h. Potency, µM (top dose mostly 46 µM), for inactives: at the highest dose activity change, positive = activation, usual class: activators. 330,000 compounds, 1.3% hits; further: % of control where 0% means no effect; nearly all actives have a fitted effect of over 60% in size
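Quantitative HTS format in 1536-well plates. HEK293T ELG1-luciferase reporter cells receive test compound and are incubated 16 hr at 37 °C, 5% CO2; ONE-Glo added, 30 min room temperature, then luminescence read.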
Rab9 promoter act = activators of Rab9 promoter. Huh7 Rab9 promoter-luciferase reporter, luminescence, 24 h. Potency, µM (top dose mostly 9.22 µM), for the others: top-dose activation, negative = inhibition, most hits filed as activators. 320,000 compounds, 2.8% hits. AID 485297; further: % of control where 0% means no effect; nearly all actives have a fitted effect of over 60% in size
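Luciferase signal after 10 min detection reagent at ambient indicates Rab9 promoter upregulation; stably transfected Huh7 cells were treated 24 h with compound in DMSO at 37 °C, 5% CO2.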
SMN2 splice enh = increases expression of the SMN2 splice variant; HEK293 SMN2-luciferase splicing reporter, luminescence, 30-36 h; Potency, µM (top dose mostly 46.1 µM), for the others: at the top dose activity change, positive = activation, hits mostly activators; 210,000 compounds, 2.8% hits; further: % of control where 0% means no effect; nearly all actives have a fitted effect of over 55% in size
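HEK293 cells carry an SMN2 minigene-luciferase reporter in which exon 7 inclusion puts luciferase in frame. Cells were seeded at 2000 cells/well, attached for 10-12 hours, then exposed to compounds for 30-36 hours at 37C before ONE-Glo luminescence.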
NPC1 promoter act = NPC1 promoter activation; Huh7 NPC1 promoter luciferase reporter, 24 h; Potency, µM (doses to about 9.22 µM), for the others: at the top dose activation, most hits filed as activators; 320,000 compounds, 2.4% hits; further: % of control where 0% means no effect; nearly all actives have a fitted effect of over 60% in size
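In 1536-well qHTS, Huh7 cells harboring an NPC1 promoter–luciferase construct received compound for 24 h; activation was quantified by luminescence following luciferase reagent addition.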
p53 reactivation = restores transcriptional activity of mutant p53. H1299 p53-A138V BP100-luciferase reporter, luminescence, 24 h. Potency, µM (doses to about 92.2 µM), for the others: at the highest dose activity change, positive = activation, most hits filed as activators. 320,000 compounds, 0.063% hits; further: % of control where 0% means no effect; nearly all actives have a fitted effect of over 45% in size
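H1299 (p53-null), stable ts p53-A138V + BP100-Luc; 1000 cells/well, Opti-MEM/10% FBS; cpd 4 pt, 1:5; 24 h, 37 deg C, 5% CO2; detection reagent 10 min RT; luminescence.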
Starred values were filed as active, the others as inactive; ? = inconclusive; · = no result given; [ ] = dose if it differs, or a comment. Most compounds without a hit are left out; they make up all but 7.4% or so of the library. The call rests on the fitted dose curve; in most records, active means well fitted curve in the direction sought with a large enough effect; inconclusive means small, poorly fitted or top-dose-only effect, or another doubt; inactive means no such curve, though single readings can be large; an effect the other way counts as inactive or inconclusive. Potency means the concentration at half of the fitted maximal effect.

SMILES	FLuc modulator	ELG1 genotoxic	Rab9 promoter act	SMN2 splice enh	NPC1 promoter act	p53 reactivation
CN(C)c1ccc(/C=C2\C(=N)N3N=C(CC(=O)N4CCCC4)SC3=NC2=O)cc1Br	?	-2.5%	0.7%	·	0.6%	2.7%
Fc1cccc(/C=N/Nc2ncnc3nc[nH]c23)c1	19µM*	-2.0%	3.55µM*	10µM*	?	?
CCC(CC)c1nnc(NC(=O)c2cccnc2SC)s1	-18.5%	0.4%	-2.5%	9.6%	-0.6%	8.7%
CSc1nc2ccccc2s1	-7.8%	1.8%	0.3%	-8.2%	-1.2%	8.4%
COc1ccc(Cc2nc(-c3ccccn3)no2)cc1	?	18.3%	?	?	3.55µM*	?
Cc1ccc(Cc2nc(-c3ccccn3)no2)cc1	10.7µM*	?	3.16µM*	12.6µM*	1.78µM*	21.8%
Nc1c(Cl)ncnc1N/N=C/c1ccnc2ccccc12	?	1.4%	?	21.9%	26.5%	2.9%
O=C(CCCCCN1CCN(c2ccccc2-c2ccccc2)CC1)NC1CCCc2ccccc21 (centres undefined)	·	·	-31.6%[46.1 µM]	·	-31.4%[46.1 µM]	·
C/C(=N/NC(=O)c1ccc(C)s1)c1ccncc1	?	?	?	·	?	15.3%
O=C(NCCc1ccccc1)c1cnc2n(c1=O)CCS2	?	?	2.24µM*	?	?	?
C/C(=N\NC(=O)c1ccc(CN2CCOCC2)cc1)c1ccc(NC(=O)c2ccccc2)cc1	?	?	?	11.2µM*	?	15.4%
Cc1cc(F)ccc1NC(=O)C1CSC2(C)CCC(=O)N12 (centres undefined)	-1.2%	-1.9%	-1.1%	·	1.4%	0.7%
O=C(Nc1ccccc1)Nc1ccccc1Br	23.9µM*	?	3.98µM*	24.3%	?	2.6%
COc1ccc(-c2cc(-c3ccc(C)cc3)nc3c2COc2ccccc2-3)cc1	?	·	·	10.0%	·	·
CCOC(=O)N1CCN(C(=O)CSc2ccc(-c3ccc(OC)cc3)nn2)CC1	10.7µM*	0.0%	-6.0%	-16.4%	0.8%	4.4%
CC(=O)/C(N=Nc1ccc2c(c1)OCCO2)=C(\C)O	9.53µM*	?	5.3%	-88.3%	11.6%	3.6%
COc1ccccc1OC(=O)CCc1nc2ccccc2s1	19µM*	-5.2%	-1.5%	-7.4%	4.3%	2.5%
COc1cccc(/C=C/C(=O)Nc2ccc(C(=O)Nc3cccc(S(N)(=O)=O)c3)cc2)c1OC	?	-2.1%	7.7%	·	1.5%	1.3%
N[C@H](CCC(=O)NCC(=O)O)C(=O)O	·	·	·	1.1%	·	·
N#C/C(=C/c1ccc(N2CCCCCC2)o1)c1ccc(Cl)cc1	9.53µM*	?	3.98µM*	0.8%	26.3%	-15.4%
O=C1CC(c2ccccc2)Sc2nc3ccccc3n21 (centres undefined)	4.78µM*	?	10.4%	?	-0.8%	?
CCn1nc(NS(=O)(=O)c2ccccc2)c2cc3cc(C)ccc3nc21	15.1µM*	8.1%	-0.2%	·	-0.4%	4.6%
CCCC(=O)Nc1ccc(NC(=O)c2ccccc2F)cn1	?	7.7%	?	·	?	·
O=C(O)c1ccccc1C(=O)Nc1cccc([N+](=O)[O-])c1	2.2%	3.4%	-2.5%	·	-1.4%	3.3%
O=C(COC(=O)c1cccnc1Cl)c1ccc(OC(F)F)cc1	5.36µM*	0.3%	8.0%	1.4%	-0.8%	-4.5%
SMILES	FLuc modulator	ELG1 genotoxic	Rab9 promoter act	SMN2 splice enh	NPC1 promoter act	p53 reactivation
O=C(Nc1ccc(Br)cn1)c1ccc2ccccc2c1	1.9µM*	?	1.12µM*	·	1.58µM*	?
Cc1csc(NC(=O)c2nc3nc(C)cc(C)n3n2)n1	21.3µM*	?	3.98µM*	11.2µM*	3.55µM*	?
Cc1ccccc1CNC(=O)C(=O)NCC1CCCN1S(=O)(=O)c1cccs1 (centres undefined)	1.1%	9.4%	10.6%	·	-0.8%	-2.7%
O=C(Nc1ccc(Cn2cccn2)cc1)c1ccc(COc2ccccc2Br)cc1	16.9µM*	-5.7%	-5.3%	-42.9%	9.1%	8.1%
CCOC(=O)c1cc(-c2ccc(F)cc2)n(CCC(=O)NCCc2ccc(C)cc2)c1C	-7.5%	·	·	·	·	·
CCOc1ccc(-c2nc(CSCC(=O)N3CCN(C(=O)c4ccco4)CC3)c(C)o2)cc1	19µM*	-0.6%	21.2%	-25.9%	29.9%	1.2%
CN(C)c1ccc(C(=O)OCC(=O)NCCCc2ccccc2)cc1	-14.3%	1.5%	-1.5%[1.84 µM]	·	-4.4%	-1.8%
CC1CCC/C(=N\NC(=O)Nc2ccccc2)C1 (centres undefined)	15.1µM*	5.6%	0.8%	·	-1.0%	25.4%
CC(=O)Nc1c(C(=O)N2CCOCC2)sc2nc3c(cc12)COC(C)(C)C3	9.5%	3.9%	-6.5%	-1.4%	-0.5%	-4.9%
Brc1ccc2[nH]c3c(c2c1)CCC3	-3.1%	-2.9%	1.6%	·	-4.4%	-1.8%
COc1ccc(-c2cc(C(=O)NC(C)c3ccccn3)c3ccccc3n2)cc1OC (centres undefined)	7.57µM*	-4.4%	-6.3%	·	-1.4%	-0.5%
COc1ccc(CNC(=O)CCCN2C(=O)CSc3c2c(C)nn3-c2ccccc2)c(OC)c1	-14.0%	·	·	·	·	·
COc1cccc(NC(=O)C(=O)NCC2CCCN2S(=O)(=O)c2ccccc2)c1 (centres undefined)	15.1µM*	2.9%	?	·	15.7%	14.0%
COc1cc2cc(CNc3ccc(C)cc3)c(=O)n(CC(=O)Nc3ccc(C(C)C)cc3)c2cc1OC	-13.7%	·	·	·	·	·
C/C(=N\Nc1nc(C(C)(C)C)cs1)c1ccccc1	2.13µM*	3.66µM*	1.12µM*	·	1.41µM*	·
NC(=O)c1ccsc1NC(=O)C1CCCN1S(=O)(=O)c1ccc(Cl)cc1 (centres undefined)	-7.0%	-2.4%	2.4%	-13.3%	-5.3%	-2.7%
Cc1cc(C(=O)NN=C2CCCC2)c2ccccc2n1	0.0%	-2.3%	10.6%	·	5.2%	-1.6%
Cc1cc(NC(=O)CC2CCCC2)ccc1Br	19µM*	?	?	·	-29.7%	?
O=S(=O)(NCc1cc(-c2ccccc2Cl)no1)c1ccccc1	-0.5%	0.5%	-0.3%	-14.2%	0.8%	-2.9%
CC1CCCN(CCOc2ccc3ccccc3c2Br)C1 (centres undefined)	26.9µM*	13.8%	21.8%	-10.8%	14.4%	-8.4%
O=C(CSc1nnnn1-c1ccccc1)Nc1nsc(-c2ccccc2)n1	-1.1%	5.5%	-4.8%	-0.7%	1.0%	2.1%
CC(C)(C)n1cnc2cc(NC(=O)c3cccs3)ccc21	7.57µM*	?	1.26µM*	12.6µM*	2.51µM*	1.2%
O=C(NC(=S)Nc1cccc2[nH]ncc12)c1ccccc1	?	-4.4%	2.51µM*	?	3.16µM*	26.3%
